Assay results as given in PubChem BioAssay (NCI).
Compounds without any hit were thinned out: in the full panel of roughly 79,000, 15% have a hit. A number with no mark means an inactive call. Activity calls are given as the source filed them. Rule as the data show it: active = growth inhibition above about 70%; inactive = the rest.

Key:
[1] = NCI Yeast Anticancer Drug Screen. Data for the rad50 strain (AID 155);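 also: 0% = growth of vehicle-only cultures of the same strain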; details: S. cerevisiae rad50 strain growth inhibition, hits give high values
Method in brief: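 A DNA repair-deficient yeast mutant serves as the test organism; compound-induced growth inhibition is calculated against vehicle-treated cells.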

[2] = NCI Yeast Anticancer Drug Screen. Data for the mec2-1 strain (AID 157); details: S. cerevisiae mec2-1 strain, hits give high values
Method in brief: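 Using mec2-1 yeast: add compound, measure growth, express inhibition versus vehicle-treated cultures.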

[3] = NCI Yeast Anticancer Drug Screen. Data for the sgs1 mgt1 strain (AID 161);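 also: 0% = growth of cultures given vehicle only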; details: S. cerevisiae sgs1 mgt1 strain, hits give high values
Method in brief: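 Percent growth inhibition was derived by comparing compound-exposed mutant yeast with vehicle-exposed cultures. The strain carries alterations in DNA damage repair.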

[4] = NCI Yeast Anticancer Drug Screen. Data for the cln2 rad14 strain (AID 165);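 also: 0% = growth equal to vehicle treated cultures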; details: S. cerevisiae cln2 rad14 strain, hits give high values
Method in brief: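 Yeast strain cln2 rad14, bearing defects in cell cycle control and DNA repair, serves as the test system; values reflect growth inhibition compared with vehicle.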

[5] = NCI Yeast Anticancer Drug Screen. Data for the bub3 strain (AID 167); details: S. cerevisiae bub3 mutant strain, hits give high values
Method in brief: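 Inhibition values come from growth of compound-treated mutant yeast normalised to vehicle-treated controls.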

[6] = NCI Yeast Anticancer Drug Screen. Data for the mlh1 rad18 strain (AID 175); details: S. cerevisiae mlh1 rad18 strain growth inhibition, hits give high values
Method in brief: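 Steps: expose repair-defective yeast to compound; measure growth; express inhibition against vehicle-treated controls.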

[7] = at 5.0 µM (retest, dose inferred, filed as 0.5)
[8] = at 50.0 µM (retest, dose inferred, filed as 5.0)

| Compound | growth inhibition [1, 7] | growth inhibition [1, 8] | growth inhibition ([1]; at 50.0 µM) | growth inhibition [2, 7] | growth inhibition [2, 8] | growth inhibition ([2]; at 50.0 µM) | growth inhibition [3, 7] | growth inhibition [3, 8] | growth inhibition ([3]; at 50.0 µM) | growth inhibition [4, 7] | growth inhibition [4, 8] | growth inhibition ([4]; at 50.0 µM) | growth inhibition [5, 7] | growth inhibition [5, 8] | growth inhibition ([5]; at 50.0 µM) | growth inhibition [6, 7] | growth inhibition [6, 8] | growth inhibition ([6]; at 50.0 µM) |
| --- | --- | --- | --- | --- | --- | --- | --- | --- | --- | --- | --- | --- | --- | --- | --- | --- | --- | --- |
| CC(=O)[O][Pb]([O]C(C)=O)([O]C(C)=O)[c]1ccccc1 | 71% (active) | 98% (active) | 90.5% (active) | 74% (active) | 99% (active) | 93.5% (active) | 86% (active) | 99% (active) | 93.6% (active) | 35% | 99% (active) | 89.2% (active) | 86% (active) | 99% (active) | 91.8% (active) | 91% (active) | 98% (active) | 91.2% (active) |
| Nc1nc(N)c(-c2ccc(Cl)c(Cl)c2)c(COc2cccc(CNS(=O)(=O)c3cccc(S(=O)(=O)F)c3)c2)n1 | -6% | 92% (active) | 89.5% (active) | -4% | 70% (active) | 92.4% (active) | -1% | 85% (active) | 66.2% | -15% | 60% | 77.2% (active) | -4% | 62% | 88.8% (active) | -3% | 83% (active) | 96.3% (active) |
| OC1C2[C@@H](O)CCCN2C[C@@H](O)[C@H]1O (some centres not stated) | 15% | 21% | -45.2% | 11% | 13% | -59% | 5% | 14% | -34.5% | 5% | 20% | 8.4% | – | – | – | 14% | 58% | -15.3% |
| CNP1(=O)OC(c2ccccc2)=CCN1CCCl (configuration not stated) | 3% | -1% | 76.3% (active) | -2% | 10% | 47.6% | 5% | -1% | 58.8% | 0% | 6% | -30.3% | 0% | -2% | 23.9% | 0% | 5% | 71.2% (active) |
| CC(=O)OC[C@]12C[C@H](OC(=O)CC(C)C)C(C)=C[C@H]1OC1[C@H](O)[C@@H](OC(C)=O)[C@@]2(C)[C@@]12CO2 | 97% (active) | 98% (active) | 92.8% (active) | 98% (active) | 99% (active) | 94.4% (active) | 99% (active) | 99% (active) | 93.8% (active) | 97% (active) | 98% (active) | 91.8% (active) | 98% (active) | 99% (active) | 92.2% (active) | 97% (active) | 98% (active) | 92.6% (active) |
| CC([CH2][Hg][Cl])c1ccccc1 (configuration not stated) | 99% (active) | 99% (active) | 99.3% (active) | 100% (active) | 100% (active) | 99.5% (active) | 100% (active) | 99% (active) | 99.6% (active) | 99% (active) | 99% (active) | 99.5% (active) | – | – | – | 100% (active) | 99% (active) | 99.5% (active) |
| O=[N+]([O-])/C=C/c1cccc(F)c1 | 40% | 99% (active) | 99.5% (active) | 30% | 99% (active) | 99.7% (active) | 29% | 99% (active) | 99.6% (active) | 10% | 99% (active) | 99.3% (active) | – | – | – | 59% | 99% (active) | 99.4% (active) |
| O=C([CH-]C(=O)c1ccccc1)c1ccccc1.O=C([CH-]C(=O)c1ccccc1)c1ccccc1.O=C([CH-]C(=O)c1ccccc1)c1ccccc1.[Cl-].[Zr+4] | 36% | 89% (active) | 87.5% (active) | 38% | 83% (active) | 67.3% | 45% | 93% (active) | 86.7% (active) | – | – | – | 62% | 93% (active) | 89.7% (active) | 29% | 93% (active) | 87.8% (active) |
| CC(=O)[O-].O=C([CH-]C(=O)c1ccccc1)c1ccccc1.O=C([CH-]C(=O)c1ccccc1)c1ccccc1.[Y+3] | 35% | 35% | 91.4% (active) | 19% | 19% | 93.7% (active) | 42% | 42% | 93.6% (active) | – | – | – | 21% | 21% | 92% (active) | 13% | 13% | 90.5% (active) |
